Screening data as filed in PubChem.
Shown are actives, neighbours in structure and some others; about 7.8% of the full set was active somewhere.
Marburg entry inh – Marburg virus entry inhibition; Potency, µM (doses to about 37.8 µM), actives largely listed as inhibitors; AID 540276; actives 1.8% (n = 300,000); Marburg virus pseudotyped entry inhibition, cell reporter; calls by dose curve; tested in HEK293 cells
HCV inh – HCV inhibition; Huh7.5.1 HCVcc-Cre infection, luciferase reporter, 44 h; Potency, µM (doses to about 41.8 µM), usual class: inhibitors; actives 3.4% (n = 340,000); active = well fitted inhibition curve with a large enough effect; inconclusive = small, poorly fitted or top-dose-only effect, or another doubt; inactive = no such curve, though single readings can be large or run the other way
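Compounds are dispensed onto cells plated 4 h earlier at 1,000 per well, with HCVcc-Cre virus (about 0.5 moi) added next. Following 44 h of culture, luminescent signal is measured for 15 sec after 15 min with substrate at room temperature.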
Vaccinia mCherry – inhibitors of vaccinia virus infection (mCherry reporter signal); Vaccinia virus mCherry reporter infection, fluorescence; Potency, µM (series often up to 36.5 µM), actives largely listed as inhibitors; actives 0.63% (n = 310,000); calls by dose curve; tested in A549 cells; also: nearly all actives have a fitted effect of over 35% in size
Vaccinia Venus – vaccinia inhibition (Venus reporter). actives 0.46% (n = 330,000). AID 720580. Vaccinia virus Venus reporter expression, fluorescence. Potency, µM (doses to about 36.5 µM), hits mostly inhibitors; calls by dose curve; tested in A549 cells; also: nearly all actives have a fitted effect of over 30% in size
Lassa entry inh – Lassa virus entry inhibition; actives 1.2% (n = 300,000); Potency, µM (doses to about 37.9 µM), most hits filed as inhibitors; Lassa virus pseudotype entry inhibition, cell reporter; calls by dose curve; tested in HEK293 cells; also: nearly all actives have a fitted effect of over 50% in size
HCMV antiviral – blocks human cytomegalovirus replication | HFF cells, HCMV-luciferase reporter, 72 h; stronger effect = lower value | activity change, negative = inhibition, % at 57.5 µM | actives 4.5% (n = 410,000); in the data active = activity change below about -60%; inconclusive = no clear call, values can overlap the other calls; inactive = above about -39%
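Cell-based, HFFs, 1000 cells/well, 16 h 37C; cpds in DMSO + HCMV-luc, MOI 1 PFU/cell; 72 h 37C; OneGlo luminescence after 5 min RT; norm. to buffer vs Salinomycin 10uM.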
A number is an active result; . = inactive; ? = inconclusive; / = no result shown.

SMILES | Marburg entry inh | HCV inh | Vaccinia mCherry | Vaccinia Venus | Lassa entry inh | HCMV antiviral
CN(c1ccc(F)cc1)S(=O)(=O)c1ccc(Cl)c(C(=O)NCC2CCCO2)c1 (stereo not given) | . | . | . | . | . | .
CCOc1ccc(OCc2ccc(C(=O)NCc3ccncc3)o2)cc1 | . | 7.1µM | . | . | . | .
CCn1cc(CN2CCC(C(=O)Nc3cccc(-c4cccc(OC)c4)c3)CC2)cn1 | . | . | . | . | . | .
CCc1ccc(NC(=O)CN2C(=O)c3ccccc3Sc3ccc(C(=O)N4CCCC4)cc32)cc1 | / | / | ? | . | . | .
CCC(COC)NC(=O)c1cnn(-c2ncc3c(n2)-c2ccccc2CC3)c1C (stereo not given) | / | / | . | . | / | /
COc1ccccc1-c1nnc(SCC(=O)NC2CCCCC2)o1 | . | . | 11µM | ? | . | .
Cn1c(Nc2ccccc2)nc2cnc(-c3ccc(S(C)(=O)=O)cc3)cc21 | / | / | / | / | / | .
COc1ccc(CN(C)CC2CCCN(CCc3ccc(F)cc3)C2)cc1OC (stereo not given) | / | ? | / | / | / | .
CC(Nc1nc(-c2ccc3c(c2)NC(=O)CO3)cs1)c1ccccc1 (stereo not given) | ? | 11µM | . | . | . | ?
O=C(Cn1c(-c2cccs2)cc2cc(Cl)ccc21)N1CCCCC1 | / | / | . | . | . | .
C=CC(=O)Nc1cccc(N(C)c2ccnc(Nc3ccc(N4CCN(C)CC4)cc3)n2)c1 | / | ? | ? | 4.5µM | / | /
CCOc1ccc(CCNC(=O)CCCc2nnc3n(CC(C)C)c(=O)c4sccc4n23)cc1 | / | / | . | . | . | ?
CCCn1c(C)cc(C(=O)CSc2nc3ccccc3c(=O)n2Cc2ccco2)c1C | ? | ? | . | . | ? | ?
O=C(NC1CCCCCCC1)c1cc(F)c(F)cc1Cl | / | . | / | / | / | -61
C=CCn1c(CCC(O)COCCCCC)n[nH]c1=S (stereo not given) | . | . | . | . | . | -97
COc1ccc(CNC(=O)[C@H](C)N2C(=O)N3CCc4c([nH]c5ccccc45)[C@@]3(C)C2=O)cc1OC | / | 3.5µM | . | . | / | ?
Cc1cccc(CN2CCc3c(OCC(=O)N4CCCc5ccccc54)cccc3C2=O)c1 | ? | ? | ? | ? | 4.47µM | .
CC(C)c1ccc(C(=O)NCCCN2CCN(CCCNC(=O)c3ccc(C(C)C)cc3)CC2)cc1 | ? | ? | . | ? | 11.2µM | -80.2
O=C(Nc1ccc(CN2CCOCC2)cc1)c1ccc(-c2ccc(Br)cc2)o1 | ? | 8.9µM | . | ? | ? | ?
Cc1ccc(NC(=O)COC(=O)c2ccco2)cc1 | / | . | / | / | / | .
Cc1nnc(N/N=C/c2ccccc2O)n1N | ? | . | ? | ? | ? | -104
O=C(O)CSCC(=O)N1CCN(c2ncnc3scc(-c4ccccc4)c23)CC1 | / | . | / | / | / | .
CCCN(N=Nc1cccc([N+](=O)[O-])c1)c1cccc([N+](=O)[O-])c1 | ? | 1.1µM | . | . | . | .
COc1cc(SC#N)ccc1N=Cc1c(C)[nH]n(-c2ccc(Cl)cc2)c1=O | ? | . | . | . | . | .
Cc1cc(/C=C(\C#N)C(N)=O)c(C)n1-c1ccc(N2CCOCC2)c([N+](=O)[O-])c1 | ? | ? | ? | . | . | -75
SMILES | Marburg entry inh | HCV inh | Vaccinia mCherry | Vaccinia Venus | Lassa entry inh | HCMV antiviral
Cc1ccc(CNC(=O)c2ccc(-c3nc(CS(=O)(=O)c4ccc(C)cc4)c(C)o3)cc2)cc1 | / | / | . | . | . | .
COc1ccc(CCn2nnnc2C2(c3ccc(C)cc3)CC2)cc1 | . | / | / | / | . | /
COc1cc2c(cc1OC)CN(c1nc(CN3CCOCC3)nc3sc4c(c13)CCCC4)CC2 | ? | ? | ? | ? | ? | .
COC(=O)c1c(C)[nH]c(O)c1C=Nc1ccc(Oc2ccccc2)cc1 | . | . | . | . | ? | -65
N#Cc1ccc(C(=O)NCC(c2ccco2)N2CCCCC2)cc1 (stereo not given) | . | . | / | . | . | .
COc1ccc(OCC(O)CNCCOc2ccccc2OC)c(C(C)(C)C)c1 (stereo not given) | / | 18µM | / | / | / | -67
Cc1nc2ccccc2c2oc(C(=O)NCc3ccccn3)cc12 | . | ? | / | / | . | ?
COc1cc(Nc2nccc3[nH]c(-c4cccc(C(C)C)c4)nc23)cc(OC)c1OC | / | / | / | / | / | .
CCc1c(C(=O)NCCc2cccc(C)c2)[nH]c(C)c1C(C)=O | ? | . | . | . | 3.5µM | .
Cc1ccc(S(=O)(=O)Nc2ccc(-c3nnc(SCc4ccccc4Cl)o3)cc2)cc1 | ? | . | . | . | ? | -83
Cc1ccc(C(=O)NC2CCCCC2)cc1 | . | . | . | . | . | .
CCc1c(C#N)c(SCCC(=O)Nc2ccc(F)cc2)nc2c1C(=O)CC(C)(C)C2 | ? | 11µM | / | ? | ? | -96
Cc1cc(C(=O)N/N=C/c2ccc(Cl)c([N+](=O)[O-])c2)c(C)n1-c1ccc(F)cc1 | ? | ? | ? | . | 13µM | -93
CCOc1ccccc1NC(=O)CN(c1ccc(OC)cc1OC)S(=O)(=O)c1ccccc1[N+](=O)[O-] | 10µM | . | ? | . | . | ?
CSc1nc(N)nc(SCC(=O)OC(C)C)c1C#N | . | . | / | / | . | -108.1
Cc1ccc(N(C)S(=O)(=O)c2cccc(C(=O)Nc3ccc(N4CCOCC4)cc3)c2)cc1 | / | 6.3µM | / | / | / | ?
CCOC(=O)[C@H](C)Sc1nc(-c2cccs2)ccc1C#N | . | / | / | / | / | /
CCN(CC)c1ccc(/C=C/c2cccc[n+]2C)c(OC)c1 | 2.82µM | 0.891µM | . | . | ? | -97.2
CCOC(=O)c1c(C)[nH]c(C)c1S(=O)(=O)NCC(=O)Nc1cccc(C#N)c1 | / | / | . | . | . | .
Cc1cc(C)cc(NC(=S)N(Cc2ccc(Cl)cc2)Cc2ccc(C(=O)O)cc2)c1 | . | . | . | . | . | .
COc1ccc(-n2nc3c(N4CCCC(C(=O)NCc5cccc(F)c5)C4)nnc(C)c3c2C)cc1 (stereo not given) | / | / | ? | . | . | -84.1
CCCOC(=O)C(C)n1c(-c2ccccc2)nc2ccccc2c1=O (stereo not given) | . | . | ? | . | . | .
O=C(NCc1nnc2n1CCN(Cc1ccccc1C(F)(F)F)CC2)c1ccncc1 | / | / | . | . | / | /
COc1ccc(-c2noc(C3CCCN(C(=O)c4ccccc4OC)C3)n2)cc1 (stereo not given) | ? | ? | . | . | . | -84
Cc1ccc(-n2ncc3c(N4CCN(CCO)CC4)ncnc32)cc1Cl | / | / | . | . | . | .
SMILES | Marburg entry inh | HCV inh | Vaccinia mCherry | Vaccinia Venus | Lassa entry inh | HCMV antiviral
CCOc1cc(/C=C/C(=O)O)ccc1OCCO | . | . | / | / | . | .
C[n+]1c(-c2ccccc2)c2cc(N)ccc2c2ccc(N)cc21 | / | 2.5µM | ? | . | / | -100
COc1ccccc1NC(=O)C(=O)Nc1ccccn1 | ? | . | . | . | ? | .
CCn1cc2nc(SCc3cc(C)ccc3C)n(Cc3ccc(OC)cc3)c(=O)c2n1 | / | / | ? | ? | ? | .
Cc1ccc(C(=O)Nc2ccc(Cl)c(-c3nc4ncccc4o3)c2)c(C)c1 | . | / | . | . | . | .
CC(C)[C@@H]1CC[C@H](C)C[C@H]1OP(N)(=O)c1ccccc1 (stereo not given in full) | . | / | / | / | / | /
C/C1=C\CC(C)(C)/C=C/C(=O)[C@@H](C)CCC[C@H](C)CC(=O)C1 | / | / | / | / | / | .
